Assay results reported in PubChem BioAssay (Tox21).
Inconclusive results are not listed. Activity calls are given as the source filed them. Calls come from the whole dose curve; as a rule, active = well fitted inhibition curve with a large enough effect in the repeat runs; inconclusive = weak or mixed curves; inactive = no such curve, though single readings can be large or run the other way.

Test: qHTS assay to identify small molecule antagonists of the thyroid receptor (TR) signaling pathway (AID 743065); note: nearly all actives have a fitted effect of over 55% in size
Settings: GH3.TRE-Luc, T3-stimulated luciferase inhibition, 23.5 h; series mostly up to 70.3 µM; activity, negative = inhibition: at the top concentration
Source text: U.S. Tox21 Program National Center for Advancing Translational Sciences [NCATS] NIH Chemical Genomics Center [NCGC] U.S. Environmental Protection Agency [EPA] National Institutes of Environmental Health Sciences [NIEHS] National Toxicology Program [NTP] U.S. Food and Drug Administration [FDA] Tox21 Assay Overview: Thyroid receptor (TR), a nuclear hormone receptor, plays an important role in development, proliferation, differentiation, metabolism, brain function, and cardiovascular system. […] To profile the Tox21 10K compound library in TR signaling, a cell-based GH3-TRE-Luc assay (GH3.TRE-Luc cell line, developed by the laboratory of Dr. Albertinka J. Murk, Wageningen University) was used to measure the inhibition of TR. GH3 (rat pituitary tumor) cells stably expressing a TR activity sensor consisting of two TR response elements and a luciferase reporter gene.
Tox21 Assay Protocol Summary: GH3.TRE-Luc cells were dispensed at 1500 cells/4 uL/well into 1536-well white solid bottom plates using a Multidrop Combi dispenser (Thermo Fisher Scientific Inc., Waltham, MA). After the assay plates were incubated at 37 C for 4 hours, 23 nL of library compound or DMSO controls was transferred to the assay plates by a pintool station (Kalypsys, San Diego, CA), followed by addition of 1 ul of T3 (1 nM, final concentration in the wells) to stimulate TR transactivation. The assay plates were incubated at 37 C for 23.5 h, and then 1 uL of CellTiter-Fluor reagent (Promega, Madision, WI) of measuring cytotoxicity was added to each well using a Bioraptr Flying Reagent Dispenser (FRD) workstation (Beckman Coulter, Indianapolis, IN, USA). The plates were incubated at 37 C and 5% CO2 for additional 30 min, and fluorescence intensity was measured by a ViewLux plate reader (PerkinElmer, Shelton, CT). For measuring luciferase reporter gene activity, 4 uL of ONE-Glo Luciferase Assay reagent (Promega) was added to each well using a Bioraptr FRD (Beckman Coulter), followed by 30 min incubation at room temperature. The luminescence intensity of plates was recorded by a ViewLux plate reader (PerkinElmer, Shelton, CT).
% is set by controls: 0 for no effect and ±100 for the full control effect; potency is the fitted concentration of half-maximal effect.

SMILES | activity, negative = inhibition | Potency
CCCCOC(=O)[C@@H](C)Oc1ccc(Oc2ccc(C#N)cc2F)cc1 | -8.94% (inactive) | 
BrCCCCCCBr | 0.571% (inactive) | 
Cc1coc2c1CCC(C)C2 (stereo not given) | -12.1% [at 95 µM] (inactive) | 
CSc1ccc(C(=O)C(C)(C)N2CCOCC2)cc1 | -19.9% (inactive) | 
CCC1(c2ccccc2)C(=O)NC(=O)NC1=O |  | inactive
O=C1c2ccccc2C(=O)c2ccccc21 | 10.1% (inactive) | 
CCC(C)n1c(=O)[nH]c(C)c(Br)c1=O (stereo not given) | 0.135% (inactive) | 
CCCCc1c(C)nc(NCC)[nH]c1=O | 5.05% (inactive) | 
CCOC(=O)N(C)C(=O)CSP(=S)(OCC)OCC | 0.0624% (inactive) | 
Oc1c(Cl)cccc1Cl | 5.04% (inactive) | 
CCS(=O)(=O)CCSP(=O)(OC)OC | 12% (inactive) | 
CC(C1CC1)C(O)(Cn1cncn1)c1ccc(Cl)cc1 (stereo not given) | -6.55% (inactive) | 
O=C(O)c1cccc(Cl)c1 | 9.47% (inactive) | 
COC(=O)COc1ccc(Cl)cc1Cl | -12.7% (inactive) | 
CC1=C(C(=O)Nc2ccccc2)S(=O)(=O)CCO1 |  | 27.3 µM (active)
CNCC(=O)c1ccc(O)c(O)c1 | 9.63% (inactive) | 
OCCBr | 0.0081% (inactive) | 
CCCCCCBr | -5.11% [at 95 µM] (inactive) | 
Nc1cc2c3c(c1)C(c1ccccc1)=N[C@@H](NC(=O)c1cccnc1)C(=O)N3CC2 | -1.42% (inactive) | 
C#CCN1C(=O)COc2cc(F)c(N3C(=O)C4=C(CCCC4)C3=O)cc21 | -0.144% (inactive) | 

SMILES | activity, negative = inhibition | Potency
COc1ncc(F)c2nc(S(=O)(=O)Nc3c(F)cccc3F)nn12 | -1.26% (inactive) | 
CCOP(=S)(OCC)Oc1cc(-c2ccccc2)on1 | 7.94% (inactive) | 
O=[N+]([O-])c1cc(Cl)c(Cl)c(Cl)c1 | 9.19% (inactive) | 
CCN(CC)CCOC(=O)C(C)(c1ccccc1)c1ccccc1 |  | 26.6 µM (active)
CNNC | -1.37% [at 95 µM] (inactive) | 
CCC1(c2ccccc2)C(=O)N=C(O)NC1=O (stereo not given) | 5.8% (inactive) | 
c1cc[c]([Hg][c]2ccccc2)cc1 |  | 3.06 µM (active)
C=CC1CC=CCC1 (stereo not given) | 6.75% (inactive) | 
Cc1nc(N)nc(N)n1 | -0.582% [at 95 µM] (inactive) | 
C(CCOCC1CO1)COCC1CO1 (stereo not given) |  | 42.6 µM (active)
O=[N+]([O-])c1cccc2cccnc12 | -0.407% [at 95 µM] (inactive) | 
ClCC(Cl)Cl | 8.02% [at 95 µM] (inactive) | 
O=S(=O)(O)C(F)(F)C(F)(F)C(F)(F)C(F)(F)C(F)(F)C(F)(F)F | -11.1% (inactive) | 
CN(N=O)C(N)=O | 0.669% (inactive) | 
CCOC(=O)/C=C(C)/C=C/C[C@@H](C)CCCC(C)C | 7.88% (inactive) | 
CCC(Cl)[N+](=O)[O-] (stereo not given) | 9.3% [at 95 µM] (inactive) | 
O=C1OC(c2ccc(O)c(S(=O)(=O)O)c2)(c2ccc(O)c(S(=O)(=O)O)c2)c2c(Br)c(Br)c(Br)c(Br)c21 | -13.6% (inactive) | 
N#CC(CCc1ccc(Cl)cc1)(Cn1cncn1)c1ccccc1 (stereo not given) |  | 34.4 µM (active)
O=[N+]([O-])c1cccc(O)c1 | -13.1% [at 95 µM] (inactive) | 
CCCCc1ccc(O)cc1 | -9.06% (inactive) | 
